The values below come from PubChem BioAssay (NCI).

Compounds without any hit were thinned out: in the full panel of roughly 83,000, 20% have a hit.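 Values shown are percent growth following 48 h exposure of cells in 96-well plates to a single concentration of compound; below 10 was considered active.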 Values without a mark were called inactive. Calls of active or inactive are those of the source.

Common to all, as to assay: NCI-60 one-dose screen, 48 h (100 = growth as untreated, 0 = no growth, -100 = all killed)
What all share (details): 10 µM unless noted

The subject of assay [1] is T-47D breast.
The test system of assay [2] is BT-549 breast.
Assay [3] deals with MDA-MB-435 melanoma.
Assay [4] has as its system SW-620 colon.
Assay [5] deals with MCF7 breast.
Assay [6] has as its system HCT-116 colon.
The subject of assay [7] is HCC-2998 colon.
Assay [8] has as its system KM12 colon.

Turning to `Clc1ccc(-c2c3ccc(=[N+]4CCCCC4)cc-3oc3cc(N4CCCCC4)ccc23)cc1`, the growth is -75.3% (active) in assay [1]; -93.5% (active) in assay [2]; -59.9% (active) in assay [3]; -83.8% (active) in assay [4]; -73.9% (active) in assay [5]; -97.3% (active) in assay [6]. For the same molecule, the growth was -95.6% (active) in assay [7] and -86.9% (active) in assay [8].
For the molecule `Cc1nn(-c2ccccc2)c(Cl)c1/C=C(/NC(=O)c1ccccc1)c1nc2ccccc2[nH]1`, the growth in assay [1] is 86.7%; in assay [2], 93.5%; in assay [3], 91.5%; in assay [4] it was 105%; in assay [5], 93.1%; in assay [6], 86.6%. Besides, the results for the growth in assay [7] and in assay [8] were 131% and 107%, respectively.
Consider `CS(=O)c1cccc(-c2ccc3nc(N)n(-c4ccc(C(F)(F)F)cc4)c(=O)c3c2)c1` (stereo not drawn), for which the growth in assay [1] was 77.1%; in assay [2] it was 99.4%; in assay [3] it was 105%; in assay [4], 103%; in assay [5] it was 104%; in assay [6], 100%. Besides, the growth in assay [7] was 106%; in assay [8], 98.5%.
Regarding `O=C(/C=C/c1c(Cl)nc2sccn12)c1ccc(F)c(F)c1`, the growth was 50.3% in assay [1]; 71.6% in assay [2]; 82.6% in assay [3]; 77.3% in assay [4]; 45.2% in assay [5]; 69.5% in assay [6]. The growth was 85.6% in assay [7] and 83% in assay [8].
In the case of `Nc1ccc2c(c1)c(N)nn2C(=O)Nc1ccc(Cc2ccccc2)cc1`, the growth in assay [1] is 60.4%; in assay [2], 86.4%; in assay [3], 68.9%; in assay [4], 93.4%; in assay [5], 64.3%; in assay [6], 52.5%. For the same molecule, the values for the growth in assay [7] and in assay [8] were 36.9% and 65.3%, respectively.
For the molecule `CC1O[C@@H](OC2[C@H](OC(=O)/C=C/c3ccc(O)c(O)c3)C(COC3O[C@H](C)C(O)C(O)[C@@H]3O)O[C@@H](OCCc3ccc(O)c(O)c3)[C@H]2O)[C@@H](O)C(O)[C@H]1O` (stereo partly drawn), the growth is 83.1% in assay [1]; 98.8% in assay [2]; 103% in assay [3]; 108% in assay [4]; 98.2% in assay [5]; 103% in assay [6]. Further, the growth in assay [7] is 99.4%; in assay [8] it was 99.3%.
On to `COc1cc(Cn2ncc3ccc(NC(=O)c4cc5ccccc5oc4=N)cc32)cc(OC)c1OC`, for which the growth in assay [1] is 39.6%; in assay [2], 43.6%; in assay [3], -16.1% (active); in assay [4] it was 43.5%; in assay [5] it was 25%; in assay [6], 26.6%. Moreover, the growth in assay [7] was 85%; in assay [8], 32.5%.
Take `COc1cc(-c2n/c(=C\c3c(O)[nH]c4ccc(Cl)cc34)cc3c2=Nc2ccccc2-3)cc(OC)c1OC`: the growth in assay [1] was 32.7%; in assay [2] it was 101%; in assay [3] it was 16.6%; in assay [4] it was -29.5% (active); in assay [5], 0.83% (active); in assay [6], -73.5% (active). In addition, the growth is 44.6% in assay [7] and 2.53% (active) in assay [8].
With `O=c1c2cc(F)ccc2sc2c(Nc3cccnc3)nc3ccccc3c12`, the growth in assay [1] is 84.7%; in assay [2], 98.7%; in assay [3], 99.1%; in assay [4] it was 85.6%; in assay [5], 55.1%; in assay [6] it was 61.5%. In addition, the figures for the growth in assay [7] and in assay [8] were 94.1% and 89.2%, respectively.
For the molecule `Cc1nn(-c2ccccc2)c(Oc2ccc(Cl)cc2)c1/C=N\N=c1/sc2ccccc2n1C`, the growth was 66.4% in assay [1]; 84.1% in assay [2]; 97.2% in assay [3]; 77.8% in assay [4]; 85% in assay [5]; 73.2% in assay [6]. Moreover, the growth was 103% in assay [7] and 94.6% in assay [8].
For `COc1ccc(OC)c(-c2c(C#N)c(-c3ccc(Cl)cc3)nc3c2c(-c2ccccc2)nn3-c2ccccc2)c1`, the growth in assay [1] is 90.3%; in assay [2] it was 101%; in assay [3] it was 103%; in assay [4], 98.6%; in assay [5] it was 90.7%; in assay [6], 93.8%. For the same molecule, the growth in assay [7] is 108%; in assay [8], 99.2%.
On to `O=S(=O)(Nc1cccc(Cl)c1)c1ccc(-c2cnc(C3CC3)o2)cc1`, for which the growth in assay [1] was 25%; in assay [2] it was 26.6%; in assay [3], -21.5% (active); in assay [4], 11.3%; in assay [5], 14.2%; in assay [6] it was 15.3%. The growth in assay [7] was 46.3%; in assay [8] it was 20.8%.
For the molecule `C=C1C(=O)O[C@H]2[C@H]1CC/C(COC(=O)C(=O)c1cn(C)c3ccc(OC)cc13)=C\CC[C@@]1(C)O[C@@H]21`, the growth was -55.3% (active) in assay [1]; -79.1% (active) in assay [2]; -79.2% (active) in assay [3]; -63.6% (active) in assay [4]; -34.8% (active) in assay [5]; -95.1% (active) in assay [6]. Besides, the values for the growth in assay [7] and in assay [8] were -65.3% (active) and -65% (active), respectively.
As to `Cc1nc2c(c(N3CCCc4ccccc43)n1)CCC2`, the growth in assay [1] was 45.3%; in assay [2], -12.1% (active); in assay [3], 1.15% (active); in assay [4] it was 22.5%; in assay [5], 14.6%; in assay [6] it was -17% (active). Moreover, the growth in assay [7] is 18.3%; in assay [8], 0.58% (active).
In the case of `CCN1C(=O)N(CC)C2Nn3c(s/c(=C4\C(=O)N(C)c5ccccc54)c3=O)=NC21` (stereo not drawn), the growth in assay [1] is 27.5%; in assay [2], 53.9%; in assay [3] it was -59.6% (active); in assay [4], 26.3%; in assay [5], 13.5%; in assay [6] it was 11.1%. In addition, the growth in assay [7] was 88.6%; in assay [8] it was 29.8%.
For `CCCCCCCCCCCCCCCCCC1=NCCN1CCOC1=C(Cl)C(=O)c2ccccc2C1=O`, the growth is 12.6% in assay [1]; 68% in assay [2]; 95.5% in assay [3]; 7.23% (active) in assay [4]; 65.6% in assay [5]; 43.6% in assay [6]. Also, the results for the growth in assay [7] and in assay [8] were 100% and 51%, respectively.
